SMILES strings stand for the structures.

The subject of this experiment is HeLa. The experiment is described as follows: percent cells in G1 phase; higher = more G1 arrest. To be noted: 10 µM; 20 h; hit class: G1-phase inhibitor. How it is done: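 HTS of 79,827 drug-like compounds at 10 uM. HeLa cells in 384-well plates were treated for 20 h, fixed, stained with Vybrant DyeCycle Green and scanned on an Acumen eX3 cytometer to give per-well cell cycle profiles (% cells in each phase). The plate Z' was 0.51. Only hits are listed: G1 hits >4 SD and S hits >5 SD from the mean.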
On to `CNC1CC2OC(C)(C1OC)n1c3ccccc3c3c4c(c5c6ccccc6n2c5c31)C(=O)NC4` (centres undefined), for which the “percent cells in G1 phase” value stood at 86.7%.
As to `C/C(=C\c1ccc(Cl)cc1)[N+](=O)[O-]`, the “percent cells in G1 phase” value worked out at 69.2%.
On to `C[C@@H]1C[C@@H]([C@H](O)CC2CC(=O)NC(=O)C2)C(=O)[C@@H](C)C1` [Cycloheximide], for which the “percent cells in G1 phase” value stood at 77%.
With `C/C=C(/C)C(=O)O[C@H]1C(C)=C2[C@H]([C@@H]1OC(=O)CCCCCCC)[C@@](C)(OC(C)=O)C[C@H](OC(=O)CCC)[C@@]1(O)[C@H]2OC(=O)[C@@]1(C)O`, the “percent cells in G1 phase” value was determined as 81.5%.
Regarding `C[C@@]12C(=O)OC(=O)[C@]1(C)[C@H]1CC[C@@H]2O1`, the “percent cells in G1 phase” value came out at 70.6%.
The same measure for `O=[N+]([O-])c1ccc(NCCO)c2ncccc12`: 69.5%.
In the case of `C[C@@H]1O[C@@H](O[C@H]2C[C@@H](O)[C@]3(CO)[C@H]4[C@H](O)C[C@]5(C)[C@@H](C6=CC(=O)OC6)CC[C@]5(O)[C@@H]4CC[C@]3(O)C2)[C@H](O)[C@H](O)[C@H]1O`, the “percent cells in G1 phase” value stood at 70.1%.
Regarding `CC(C)(C)c1cc(C=C(C#N)C#N)cc(C(C)(C)C)c1O`, the “percent cells in G1 phase” value worked out at 75.1%.
As to `CNc1ccc2oc(C[C@H]3O[C@@]4(CC[C@H]3C)O[C@H]([C@H](C)C(=O)c3ccc[nH]3)[C@H](C)C[C@H]4C)nc2c1C(=O)O`, the “percent cells in G1 phase” value turned out to be 84.7%.

Source of the values: the supplement of paper PMC4237247.
